Records with an inconclusive call do not appear. Active and inactive are the calls of the source. Calls follow the shape of the dose curve; as a rule, active = well fitted cell-killing curve with a large enough effect in the repeat runs; inconclusive = weak or mixed curves, or effect the other way; inactive = no such curve, though single readings can be large or run the other way.
assay: qHTS assay to identify small molecule agonists of the estrogen receptor alpha (ER-alpha) signaling pathway in the presence of an antagonist - cell viability counter screen (AID 1259386); settings: VM7Luc4E2 viability, CellTiter-Fluor fluorescence, 22 h; series mostly up to 92.4 µM; activity change, negative = cytotoxicity: at the top concentration;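 also: cells exposed to compounds for 22 h at 37 °C before the viability read; nearly all actives have a fitted effect of over 30% in size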
From the text: National Center for Advancing Translational Sciences [NCATS]
NIH Chemical Genomics Center [NCGC]
U.S. Environmental Protection Agency [EPA]
National Institutes of Environmental Health Sciences [NIEHS]
National Toxicology Program [NTP]
U.S. Food and Drug Administration [FDA]
Estrogen receptor (ER), a member of nuclear hormone receptor plays an important role in development, metabolic homeostasis and reproduction. Two subtypes of ER, ER-alpha and ER-beta, have similar expression patterns with some uniqueness in both types. Endocrine disrupting chemicals (EDCs) and their interactions with steroid hormone receptors like ER causes disruption of normal endocrine function. Therefore, it is important to understand the effect of environmental chemicals in ER signaling pathway. For identifying ER agonists, VM7Luc4E2 cell line has been used in the current assay.
VM7Luc4E2 cell line (provided by Denison MS, University of California) endogenously expresses full-length ER-alpha and is stably transfected with a plasmid containing four estrogen responsive elements (ERE) upstream of a luciferase reporter gene. This current screening for measuring luciferase reporter gene activity using VM7Luc4E2 cells against Tox21 10K library collection is a confirmation study on agonist mode screening in presence of ER-antagonist (ICI-182,780) at 10.0nM final concentration. The cytotoxicity of the compounds was tested in parallel by measuring the cell viability using CellTiter-Fluor assay system (Promega, Madison, WI) in the same wells.
Tox21 Assay Protocol Summary:
VM7Luc4E2 cells were cultured in phenol red free assay medium containing 10% charcoal stripped FBS for 5 days prior to the assay. The cells were dispensed at 4,000 cells in 4uL of assay medium per well into white wall/solid-bottom 1536-well plates (Corning Life Sciences, Corning, NY) using a Multidrop Combi (Thermo Fisher Scientific Inc., Waltham, MA) dispenser. After the assay plates were incubated at 37C and 5% CO2 for 24hr, 1uL of 10.0nM (final concentration) ICI-182,780 or assay buffer was added using two separate tips of Flying Reagent Dispenser (FRD, Aurora Discovery, San Diego, CA). Then 23nL of compounds dissolved in DMSO at 15 concentrations and positive controls or DMSO only was transferred to the assay plates by a Pintool station (Wako, San Diego, CA). The assay plates were incubated at 37C and 5% CO2 for 22hr. After 21hr incubation at 37C, 1uL/well CellTiter-Fluor reagent (Promega Corporation, Madison, WI) was added to each well using FRD and after 1hr incubation at 37C and 5% CO2, the fluorescence signal was measured on ViewLux plate reader (PerkinElmer, Shelton, CT).
% is scaled to controls: 0 for no effect and ±100 for the full control effect; potency is read from the fitted curve at half-maximal effect.

Row | SMILES | activity change, negative = cytotoxicity | Potency
1 | COC=O | -3.92% [at 8.39 µM] (inactive) | 
2 | O=C(OC1C[C@H]2CC[C@@H](C1)[N+]21CCCC1)C(O)(c1ccccc1)c1ccccc1 (stereo not given in full) | 2.59% [at 42.5 µM] (inactive) | 
3 | CC(COc1ccccc1)NC(C)C(O)c1ccc(O)cc1 (stereo not given) | -9.16% [at 42.5 µM] (inactive) | 
4 | CCCCCCOC(=O)c1ccccc1 | -8.89% (inactive) | 
5 | CC(=O)c1cccnc1 | 2.2% (inactive) | 
6 | CC(=O)S[C@H](C(=O)N[C@H]1Cc2ccccc2[C@H]2CCC[C@@H](C(=O)O)N2C1=O)C(C)C | 3.78% (inactive) | 
7 | CCCCCCCCCCCCSCCOCCO | -0.858% [at 42.5 µM] (inactive) | 
8 | O=C(N[C@@H](Cc1ccccc1)[C@@H](O)C(=O)N1C[C@@H](O)[C@@H](O)C1)c1cc2cc(Cl)ccc2[nH]1 | -0.367% (inactive) | 
9 | CC(=O)CC/C=C(\C)CC/C=C(\C)CC/C=C(\C)CCC=C(C)C | 6.07% [at 42.5 µM] (inactive) | 
10 | CCC(C)CCCC(C)(C)O (stereo not given) | 0.592% (inactive) | 
11 | C[C@@H](O)[C@H]1C(=O)N2C(C(=O)O)=C(S[C@@H]3CN[C@H](CNS(N)(=O)=O)C3)[C@H](C)[C@H]12 | 3.12% [at 42.5 µM] (inactive) | 
12 | CC1(COc2ccc(CC3SC(=O)NC3=O)cc2)CCCCC1 (stereo not given) | -5.12% [at 42.5 µM] (inactive) | 
13 | COc1cc(C)c(Cc2cnc(N)nc2N)cc1OC | 5.92% [at 42.5 µM] (inactive) | 
14 | Cc1c(Cl)cccc1Nc1ccccc1C(=O)O | 0.444% [at 42.5 µM] (inactive) | 
15 | C=CC(O)CCCCC (stereo not given) | 0.672% (inactive) | 
16 | O=C1CCCN1CCO | -10.6% (inactive) | 
17 | O=C1C=CCCC1 | -5.59% (inactive) | 
18 | COc1ccc(C(=O)c2ccc(C)cc2)c(O)c1 | -5.04% (inactive) | 
19 | Nc1ccc(-c2ccc(F)cc2)cc1 | 0.169% (inactive) | 
20 | CCCC(=O)OCCC(C)C | 3.56% (inactive) | 

Row | SMILES | activity change, negative = cytotoxicity | Potency
21 | CC(C)=CCC[C@H](C)CCO | 1.22% (inactive) | 
22 | Cc1c(N=C=O)cccc1N=C=O | 1.53% (inactive) | 
23 | CCCCCCCCS | 2.43% (inactive) | 
24 | Cc1cccc(C)c1NC(=O)CN1CCCC1 | -0.577% [at 42.5 µM] (inactive) | 
25 | C/C(=C(\CCO)SS/C(CCO)=C(\C)N(C=O)Cc1cnc(C)nc1N)N(C=O)Cc1cnc(C)nc1N | 3.73% [at 42.5 µM] (inactive) | 
26 | CC(C)CCCCCCCOC(=O)c1ccc(C(=O)OCCCCCCCC(C)C)c(C(=O)OCCCCCCCC(C)C)c1 | 1.34% (inactive) | 
27 | O=c1c2ccccc2oc2ccccc12 | 2.68% (inactive) | 
28 | CCOc1ccc2c(c1)C(C)CC(C)(C)N2 (stereo not given) | 0.718% (inactive) | 
29 | O=C(O)c1ccncc1 | 0.298% (inactive) | 
30 | CS(C)=O | -0.283% (inactive) | 
31 | Nc1cccc2c(=O)[nH][nH]c(=O)c12 | -3.12% (inactive) | 
32 | CC(C)Oc1ccccc1O | 8.05% (inactive) | 
33 | Oc1ccc(Oc2ccccc2)cc1 | 0.311% (inactive) | 
34 | C=Cc1ccc(C=C)cc1 | 1.7% (inactive) | 
35 | C(/C=C/C=C/Nc1ccccc1)=Nc1ccccc1 | -0.733% (inactive) | 
36 | CCN(CC)CC(=O)OCC(=O)[C@@]1(O)CC[C@H]2[C@@H]3CCC4=CC(=O)CC[C@]4(C)[C@H]3[C@@H](O)C[C@@]21C | -0.524% [at 42.5 µM] (inactive) | 
37 | O=Cc1ccc([N+](=O)[O-])cc1 | -2.13% (inactive) | 
38 | FC(F)(Cl)C(F)(Cl)Cl | 1.37% (inactive) | 
39 | CC(C)C[C@H](NC(=O)[C@H](Cc1ccccc1)NC(=O)c1cnccn1)B(O)O |  | 841 nM (active)
40 | CC1=C(C)C(=O)C(C(CCCCCC(=O)O)c2ccccc2)=C(C)C1=O (stereo not given) | -6.85% [at 42.5 µM] (inactive) | 

Source: PubChem BioAssay (Tox21)
